# Compound activity from PubChem.
# The full list was thinned out, with hits kept by preference.
# LmPK inh = qHTS Assay for Inhibitors of Leishmania Mexicana Pyruvate Kinase (LmPK) | purified LmPK, Kinase-Glo ATP luminescence, 1 h | hit rate 0.37% among 290,000 | Potency, µM (series often up to 57.5 µM), for inactives: at the top dose activity change, negative = inhibition, most hits filed as inhibitors | AID 1721, 2009; also: potency is read from the fitted curve at half-maximal effect; % is scaled to controls: 0 for no effect and ±100 for the full control effect
# Target sequence (Q27686 whole entry, looked up): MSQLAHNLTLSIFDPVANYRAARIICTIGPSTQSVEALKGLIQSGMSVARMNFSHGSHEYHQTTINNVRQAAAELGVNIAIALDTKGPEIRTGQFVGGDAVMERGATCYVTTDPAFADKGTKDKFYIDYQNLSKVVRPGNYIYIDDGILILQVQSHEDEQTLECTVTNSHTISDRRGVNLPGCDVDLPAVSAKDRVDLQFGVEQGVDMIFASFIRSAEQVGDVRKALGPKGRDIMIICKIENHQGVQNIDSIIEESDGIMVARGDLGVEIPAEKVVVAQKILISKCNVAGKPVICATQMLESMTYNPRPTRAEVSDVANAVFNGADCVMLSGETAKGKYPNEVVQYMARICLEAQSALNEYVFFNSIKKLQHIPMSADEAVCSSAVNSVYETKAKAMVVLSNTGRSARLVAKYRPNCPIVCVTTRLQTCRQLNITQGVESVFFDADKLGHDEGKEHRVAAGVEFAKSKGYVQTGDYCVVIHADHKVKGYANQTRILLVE
#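 0.1 nM LmPK, 0.5 mM PEP, 0.1 mM ADP; 50 mM imidazole pH 7.2, 7 mM MgCl2, 50 mM KCl; 1 h RT. Kinase-Glo luminescence readout, normalized to no-enzyme (full inhibition) and uninhibited wells.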
# RE007 growth inh = qHTS Assay for Inhibitors of the HIV-1 protein Vpr; S. pombe RE007 Vpr strain, BacTiter-Glo ATP luminescence, 24 h; Potency, µM (series often up to 92.2 µM), for the others: at the highest dose activity change, negative = less growth, actives largely listed as inhibitors; hit rate 0.21% among 360,000; AID 651644, 2012; active = well fitted falling curve with a large enough effect; inconclusive = small, poorly fitted or top-dose-only effect; inactive = no such curve, though single readings can be large or run the other way; also: potency is read from the fitted curve at half-maximal effect; % is scaled to controls: 0 for no effect and ±100 for the full control effect; nearly all actives have a fitted effect of over 50% in size
#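 Fission yeast RE007 carrying one integrated HIV-1 vpr copy, seeded at OD 0.01 in PMG+AL medium with 23 nL pinned compound. Grown 24 h at 30 degrees; viability read by BacTiter-Glo luminescence after 5 min.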
# Shiga toxin inh = A qHTS for Small Molecule Inhibitors of Shiga Toxin; Vero cells, Shiga toxin protein synthesis inhibition reporter; inhibition, % at 38.7 µM; hit rate 9.2% among 290,000; in the data active = inhibition mostly above about 28%, no sharp cut-off; inactive = mostly below about 43%; also: 0% is about no effect
# TbPYK inhibitor = qHTS of Trypanosoma Brucei Inhibitors; TbPYK enzyme, Kinase-Glo Plus ATP luminescence, 45 min; Potency, µM (top dose mostly 76.8 µM), without a hit: at the top dose activity, negative = inhibition, most hits filed as inhibitors; hit rate 0.12% among 410,000; AID 624173, 2012; also: potency is read from the fitted curve at half-maximal effect; % is scaled to controls: 0 for no effect and ±100 for the full control effect; nearly all actives have a fitted effect of over 50% in size
#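 In this concentration-response screen, enzyme-free wells defined baseline while DMSO plates tracked drift. Each reaction combined TbPYK, substrate, compound and 130 uM ADP for 45 min at room temperature. Kinase-Glo Plus luminescence gave the signal.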
# FBPA Giardia inh = qHTS Assay for Inhibitors of Fructose-1,6-bisphosphate Aldolase from Giardia Lamblia; purified Giardia FBPA; Potency, µM (top dose mostly 59.6 µM), without a hit: at the top dose activity, negative = inhibition, most hits filed as inhibitors; hit rate 0.71% among 290,000; AID 2451, 2010; also: potency is read from the fitted curve at half-maximal effect; % is scaled to controls: 0 for no effect and ±100 for the full control effect; nearly all actives have a fitted effect of over 55% in size
#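 40 nM FBPA preincubated 10 min at RT with compound (up to 57.5 uM final), then substrate plus GAPDH/TPI/NAD/arsenate coupling and diaphorase/resazurin added. Fluorescence read after 20 min at RT, 525/598 nm.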
# CHX counter = Cycloheximide Counterscreen for Small Molecule Inhibitors of Shiga Toxin; cell reporter, cycloheximide protein synthesis inhibition counterscreen; max response, %; hit rate 12% among 300,000; in the data active = max response mostly above about 13%, no sharp cut-off; inactive = mostly below about 14%; also: read at 38.3 µM for the half of the compounds with a filed dose; 0% is about no effect
# LmPK inh confirm = Confirmation Assay for Inhibitors of Leishmania Mexicana Pyruvate Kinase (LmPK) | hit rate 40% among 150 | AID 2559, 2010 | shares compounds with LmPK inh | Potency, µM (highest dose often 57.5 µM), for the others: at the top dose activity change, negative = inhibition, actives largely listed as inhibitors | purified LmPK, Kinase-Glo ATP luminescence, 1 h;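 active = compounds giving a full or partial concentration-response curve, as inhibitors or activators; inconclusive = weak, top-dose-only or unclear curve responses; inactive = no response at any tested dose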
# The depositor's hits bear a star; ? = inconclusive; . = no result given. Unless noted, calls follow the shape of the dose curve; as a rule, active = well fitted curve in the direction sought with a large enough effect; inconclusive = small, poorly fitted or top-dose-only effect, or another doubt; inactive = no such curve, though single readings can be large; an effect the other way counts as inactive or inconclusive.
SMILES,LmPK inh,RE007 growth inh,Shiga toxin inh,TbPYK inhibitor,FBPA Giardia inh,CHX counter,LmPK inh confirm
N/C(=N\OC(=O)c1ccccc1)c1ccccn1,4.47µM*,?,-19.8,?,0.8%,-7.9,8.19µM*
O=C(CCc1c[nH]c2ccccc12)N1CCN(S(=O)(=O)c2ccc(F)cc2)CC1,.,1.4%,.,4.6%,.,.,.
Cc1ccc(Cl)cc1N1CCN(S(=O)(=O)c2ccc3c(c2)OCCO3)CC1,-0.4%,-3.1%,12.3,-6.8%,1.9%,-3.1,8.7%
N#Cc1ccccc1Cn1c(=O)n(CCCCC(=O)NCc2ccc3c(c2)OCO3)c(=O)c2ccccc21,.,.,.,-11.0%,.,.,.
Cc1ccc(-n2[nH]c(C)c(/C=N/c3ccccn3)c2=O)cc1,-19.6%,?,-14.0,2.6%,-4.1%,-1.5,?
COc1ccc(N=Nc2n(C)c3ccccc3[n+]2C)cc1,1.41µM*,.,-19.0,.,?,-2.0,13µM*
COc1ccc(-c2noc(CSc3nnc(Cc4ccccc4)n3-c3ccc(F)cc3)n2)cc1,.,.,.,-0.7%,.,.,.
COc1cccc(OC)c1C(=O)Nc1ccc2c(c1)OCCO2,1.1%,-1.1%,25.1,7.5%,1.8%,-3.4,.
CN(Cc1ccon1)Cc1cn(C)nc1-c1ccc2c(c1)OCCO2,5.9%,-11.6%,5.8,-0.9%,-0.6%,-4.6,-5.1%
COC(=O)COc1ccc(/C=C2/SC(=O)N(CC(=O)N3CCCC3)C2=O)cc1Br,-5.4%,-4.2%,-18.5,0.4%,5.4%,1.5,4.2%
Cc1cc(NC(=O)c2ccccc2)ncc1NC(=O)c1ccco1,14.1µM*,?,87.4*,?,?,18.0*,16.3µM*
Cc1ccc(C(=O)/C=C/C(=O)c2ccc(C)cc2)cc1,3.98µM*,-17.3%,41.2,?,-0.6%,15.5,?
COc1cccc(-c2ccc(-c3noc(-c4cccs4)n3)c(OC)n2)c1,-0.4%,7.1%,-24.3,-3.2%,-5.3%,-4.3,.
CC1=CC(C)(C)N(C(=O)c2ccccc2)c2ccc(C)cc21,-1.5%,.,-14.4,1.6%,1.8%,-5.0,4.9%
COc1cccc(/C=N/NC(=O)c2ccoc2C)c1O,7.94µM*,-13.3%,85.6*,-12.9%,4.9%,38.3*,18.3µM*
CCCCS(=O)(=O)c1oc(-c2ccc(F)cc2)nc1S(=O)(=O)c1ccccc1,.,.,.,6.9%,.,.,.
CCn1c(SCC(=O)Nc2sc3c(c2C#N)CCC(C(C)(C)C)C3)nnc1-c1ccco1 (stereo unspecified),4.5%,1.3%,-5.1,3.3%,1.2%,0.2,6.8%
CCOC(=O)Cc1csc(NC(=O)Cc2ccccc2)n1,2.8%,0.2%,-15.7,-4.4%,-6.0%,2.0,.
COc1ccc(-c2cc3nc(C)n(N)c(=O)c3s2)cc1,2µM*,11.2µM*,-36.5,?,3.0%,-1.6,2.91µM*
CCn1c(SCC(N)=O)nnc1-c1ccc2[nH]c(C)c(C)c2c1,0.6%,10.8%,-11.5,-5.3%,-7.8%,-1.6,.
Cc1nc2cc(-c3ccccc3)sc2c(=O)n1N,2.24µM*,?,-28.0,10µM*,0.0%,-14.1,4.61µM*
CCN1C(=O)C2(SC(NC(C)=O)=NN2C(C)=O)c2cc(C)ccc21 (stereo unspecified),-2.3%,-6.3%,-16.0,3.7%,0.4%,1.5,1.9%
Cc1ccc(NC(=O)C2CCCN(C(=O)Nc3ccc(F)cc3)C2)cc1 (stereo unspecified),-2.8%,-7.6%,-3.4,8.5%,7.5%,10.1,.
Cc1ccc(-c2nc(CCNC(=O)C(=O)Nc3c(C)cccc3C)cs2)cc1,.,.,.,5.0%,.,.,.
CSc1ccc(CCNC(=O)c2c(C)nn(-c3ccc(F)cc3)c2-n2cccc2)cc1,.,.,.,0.5%,.,.,.
SMILES,LmPK inh,RE007 growth inh,Shiga toxin inh,TbPYK inhibitor,FBPA Giardia inh,CHX counter,LmPK inh confirm
COc1ccc(/C=N/NC(N)=S)cc1OC(=O)c1cccc2ccccc12,-1.1%,4.0%,55.9*,-1.6%,-0.8%,23.3*,-0.7%
Cc1noc(NS(=O)(=O)c2ccc(N/C=C\C(=O)c3ccncc3)cc2)c1C,-0.3%,3.5%,-4.6,-4.3%,11.4%,-2.9,.
Brc1ccc(N=Nc2ccc3ccccc3n2)cc1,6.31µM*,-1.4%,53.7*,?,3.1%,36.3*,8.19µM*
Cc1cc(C)c(S(=O)(=O)NCc2csc(-c3ccccc3)n2)c(C)c1,.,.,.,-5.3%,.,.,.
Cc1cccc(C(=O)NC(=S)Nc2ccccc2C(F)(F)F)c1,2.7%,-5.0%,35.7,-3.7%,-4.3%,9.2,.
C=C(C)[C@H]1CC=C(C)/C(=N/NC(=O)CNc2ccccc2OC)C1,-1.6%,-20.6%,25.4,0.8%,0.2%,-1.1,2.2%
CCOc1ccc(C(=O)O/N=C(\N)c2ccccn2)cc1,?,?,-19.5,12.6µM*,10.5%,-12.5,6.51µM*
CCN(CC)C(=O)c1cc2c(=O)n3ccccc3nc2s1,-2.4%,-13.5%,37.6,1.1%,0.0%,22.4,.
CN(C)c1nc2c(c(N)nn2-c2ccc(Cl)cc2)c(=O)o1,0.3%,0.3%,-11.8,-4.3%,6.2%,1.4,4.8%
COc1ccc(CC(=O)NNC(=O)c2cccs2)cc1,-4.2%,15.1%,5.0,9.3%,6.5%,5.7,.
